Source: PubChem BioAssay (National Center for Advancing Translational Sciences (NCATS))
Compounds with a hit are over-represented: about 5.8% of the library has one in this group of screens.
KB-V1 cytotox: qHTS assay for MDR1-selective chemotherapeutics: Primary screen using the drug-selected MDR subline cells KB-V1; hit rate 3.4% among 400,000; KB-V1 MDR cells viability, CellTiter-Glo, 72 h; Potency, µM (doses to about 46.1 µM), usual class: cytotoxic; also: nearly all actives have a fitted effect of over 60% in size
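qHTS viability screen in drug-selected KB-V1 MDR cells: 72 h compound treatment at 37 degrees C, ATP luminescence end point.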
MCF10A rerep: A quantitative high throughput screen for small molecules that induce DNA re-replication in MCF 10a normal breast cells. MCF 10A DNA re-replication, Hoechst nuclear intensity, 48 h. Potency, µM (top dose mostly 46.1 µM), most hits filed as activators. hit rate 2.9% among 350,000; also: nearly all actives have a fitted effect of over 50% in size
SW480 rereplic: A quantitative high throughput screen for small molecules that induce DNA re-replication in SW480 colon adenocarcinoma cells | SW480 DNA re-replication, Hoechst DNA content imaging, 48 h | Potency, µM (doses to about 46.1 µM), hits mostly activators | hit rate 1.8% among 340,000; also: nearly all actives have a fitted effect of over 55% in size
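Cells (250 per well) received 23 nL compound or DMSO by pin tool and were kept 48 hr at 37 C, 5% CO2. Nuclei were then stained with Hoechst for 40 min and scanned for DNA content.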
PINK1 expr mod: A Quantitative High throughput Screen to Identify Chemical Modulators of PINK1 Expression | PINK1 immunofluorescence, high-content cytometry, 24 h | Potency, µM (titrated, usually from 76.6 µM), most hits filed as activators | hit rate 0.2% among 410,000 | AID 624263, 2012; active = well fitted activation curve with a large enough effect; inconclusive = small, poorly fitted or top-dose-only effect; cell line not stated here; also: nearly all actives have a fitted effect of over 65% in size
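Cells are seeded, rested 12 hours, then given compound at five concentrations or DMSO for 24 hours. After fixation, blocking and antibody staining, PINK1 amount and mitochondrial localization are scored; CCCP serves as control.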
ALOX12 inh: Primary qHTS assay for inhibitors of human arachidonate 12S-lipoxygenase (ALOX12): Round 2; Polyunsaturated fatty acid lipoxygenase ALOX12 (Homo sapiens), P18054; purified 12hLO, xylenol orange hydroperoxide absorbance; AID 1671190, 2021; Potency, µM (doses to about 108 µM), hits mostly inhibitors; hit rate 1.1% among 580,000
Target sequence (P18054 whole entry, looked up): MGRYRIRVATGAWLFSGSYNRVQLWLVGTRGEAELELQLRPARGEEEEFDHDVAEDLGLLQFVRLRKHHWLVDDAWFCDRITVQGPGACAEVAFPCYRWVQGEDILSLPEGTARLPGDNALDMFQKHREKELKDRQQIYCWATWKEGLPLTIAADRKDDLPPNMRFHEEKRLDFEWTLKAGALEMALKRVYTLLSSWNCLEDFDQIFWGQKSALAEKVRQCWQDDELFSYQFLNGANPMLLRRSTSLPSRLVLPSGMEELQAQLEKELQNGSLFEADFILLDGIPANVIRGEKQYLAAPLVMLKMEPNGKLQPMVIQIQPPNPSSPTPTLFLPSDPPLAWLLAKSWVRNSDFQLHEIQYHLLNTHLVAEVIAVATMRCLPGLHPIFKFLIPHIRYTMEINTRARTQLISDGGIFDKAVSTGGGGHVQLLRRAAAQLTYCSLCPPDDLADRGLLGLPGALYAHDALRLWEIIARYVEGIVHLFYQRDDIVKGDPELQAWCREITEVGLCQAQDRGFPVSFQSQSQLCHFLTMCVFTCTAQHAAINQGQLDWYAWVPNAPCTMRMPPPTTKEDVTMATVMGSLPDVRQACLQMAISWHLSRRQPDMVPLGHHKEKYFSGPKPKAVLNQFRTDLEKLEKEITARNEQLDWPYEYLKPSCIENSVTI
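Purified human 12hLO at 150 nM in 25 mM Hepes, 0.01% Triton X-100, pH 7.0, preincubated 15 min at room temperature with compound. Reaction started with 40 uM arachidonic acid, 30 min at room temperature. Hydroperoxide measured by Fe-xylenol orange, 573/405 nm absorbance ratio.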
KB-3-1 tox: qHTS assay for MDR1-selective chemotherapeutics: Primary screen using the parental adenocarcinoma cell KB-3-1; AID 1347075, 2019; KB-3-1 viability, CellTiter-Glo ATP luminescence, 72 h; hit rate 1.4% among 400,000; Potency, µM (top dose mostly 46.1 µM), most hits filed as cytotoxic; also: nearly all actives have a fitted effect of over 60% in size
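Screening of KB-3-1 cells (DMEM, 10% FBS, phenol-red free) ran from lowest to highest compound concentration; after 72 h at 37 °C viability was read luminescently and curves fitted.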
Numbers stand for hits; i = inactive; ? = inconclusive; nt = no result shown; [ ] = another dose, or the depositor's remark. Unless noted, calls follow the shape of the dose curve; as a rule, active = well fitted curve in the direction sought with a large enough effect; inconclusive = small, poorly fitted or top-dose-only effect, or another doubt; inactive = no such curve, though single readings can be large; an effect the other way counts as inactive or inconclusive.

SMILES | KB-V1 cytotox | MCF10A rerep | SW480 rereplic | PINK1 expr mod | ALOX12 inh | KB-3-1 tox
COc1ccc(S(=O)(=O)Nc2cc(-c3c(O)ccc4ccccc34)c(O)c3ccccc23)cc1 | nt | nt | nt | nt | 8.6µM | nt
O=c1cc(-c2ccccc2)oc2ccc(O)cc12 | 5.8µM | i | i | i | i | i
c1ccc(Nc2nc(-c3ccncc3)cs2)cc1 | i | i | ? | i | i | i
COc1ccc(C2CC(c3ccccc3)=NN2c2ccc(S(N)(=O)=O)cc2)cc1 (stereo unspecified) | ? | 0.581µM | 16.4µM | i | ? | i
Cc1ccc([C@H]2C[C@@H](n3cc(C4CC4)nn3)[C@H](O)CN2CC2CCCCC2)cc1 | ? | nt | nt | i | ? | 21µM
COc1cc(C(=O)OCC(=O)Nc2ccc(SC(F)F)cc2)cc(OC)c1OC | 14.6µM | i | i | i | i | i
O=C(NCc1coc(-c2cccs2)n1)c1ccccc1Br | nt | nt | nt | nt | i | nt
O=C1c2ccccc2C(=O)c2c1cccc2N(CCO)CCO | i | i | i[1.84 µM] | i | i | i
CC1(C)CC(=O)C2=C(C1)Nc1ccccc1NC2 | i | i | ? | i | i | i
Cc1cc(C(=O)NCCc2ccc(Cl)cc2)no1 | i | 6.5µM | i | i | i | i
COC(=O)c1oc(CN2CCCC2c2ccsc2)cc1C (stereo unspecified) | nt | nt | nt | nt | i | nt
O=C(CCNc1ccccc1)c1cccc([N+](=O)[O-])c1 | i | 3.7µM | 8.2µM | i | i | i
COc1cc(C2CC(=O)N3CN(c4cccc(Cl)c4)CSC3=C2C#N)ccc1O (stereo unspecified) | nt | nt | nt | nt | 17.8µM | nt
COc1ccc(C2CC(=O)N3CN(c4ccc(C)c(Cl)c4)CSC3=C2C#N)cc1OC (stereo unspecified) | i | ? | ? | i | 35.5µM | i
CCCCNC(=O)CSc1nc2cc(OC)c(OC)cc2c(=O)n1Cc1ccc(OC)cc1 | 2.1µM | i | i | i | i | i
CC(C)Oc1cccc(-c2cc(C(=O)N3CCN(c4ncccn4)CC3)c3ccccc3n2)c1 | nt | nt | nt | nt | i | nt
COc1ccccc1Cc1c(-c2ccc(OC)c(OC)c2)nc2c(C)cc(Br)cn12 | i | nt | nt | i | ? | i
CC(=O)c1cccc(Nc2nc(-c3ccccc3)cs2)c1 | i | ? | i | i | i | i
Cc1ccc2c(=O)cc(C(=O)Nc3cccc(Cl)c3)oc2c1C | nt | nt | nt | nt | i | nt
C=CCOc1ccc(C(=O)/C=C2/C(=O)Nc3ccccc32)cc1 | i | ? | ? | i | i | i
CC1c2ccsc2CCN1CC(O)COc1ccc(-c2ccccc2)cc1 (stereo unspecified) | nt | nt | nt | nt | i | nt
Cc1ccc(-c2nnn(CC(=O)N(c3ccccc3)C(C(=O)NCC3CCCO3)c3ccc(F)cc3)n2)o1 (stereo unspecified) | i | i | i | i | i | i
Cc1ccc2nc(Cl)c(/C=N/NC(=O)[C@H]3C[C@@H]3c3ccccc3)cc2c1 | i | 8.2µM | ? | i | i | i
CN(C)CCCn1c(N)c(C#N)c2nc3ccccc3nc21 | i | 18.4µM | 18.4µM | i | i | i
CCOc1ccc(/C=C/C2=Cc3c(sc(NC(=O)CSc4n[nH]c(N)n4)c3C#N)C(C)(C)C2)cc1 | ? | 6.5µM | 16µM | i | ? | 16µM
SMILES | KB-V1 cytotox | MCF10A rerep | SW480 rereplic | PINK1 expr mod | ALOX12 inh | KB-3-1 tox
Cc1cc(C)cc(NC(=O)c2ncoc2-c2cccs2)c1 | nt | nt | nt | nt | i | nt
Cc1noc(C)c1S(=O)(=O)Nc1c(NC2CCCCC2)c2ccccc2oc1=O | nt | nt | nt | nt | i | nt
CC(=O)c1ccc(NC(=O)N[C@H]2CCN3C(=O)[C@@H](Cc4ccccc4)NC(=O)[C@H]23)cc1 | nt | nt | nt | nt | i | nt
CC(C)(C)c1ccc(NC(=O)NC2CCCc3ccccc32)cc1 (stereo unspecified) | 21µM | ? | ? | i | i | ?
O=C(NCCOc1cccc(Oc2ccccc2)c1)c1cc(-n2cnnc2)ccc1Cl | 16µM | i | i | i | i | i
CCCCn1c(N)c(N(Cc2ccccc2OC)C(=O)C(C)Oc2ccc(Cl)cc2)c(=O)[nH]c1=O (stereo unspecified) | i | i | 20.6µM | i | i | ?
Fc1ccc(CCNC(=S)Nc2ccc(F)c(Cl)c2)cc1 | ? | ? | i | 14µM | ? | ?
Cc1ccc(Cl)cc1N1CCN(CC(=O)NC2CCCc3ccccc32)CC1 (stereo unspecified) | ? | ? | i | i | i | ?
Nc1cccc(C(=O)/C=C/c2ccc(F)cc2)c1 | nt | nt | nt | nt | i | nt
CCc1nc(CN(C)C(C)c2ccc(S(N)(=O)=O)cc2)cs1 (stereo unspecified) | nt | nt | nt | nt | i | nt
COc1ccc(CNC(=O)Cn2cnc3c(NCc4ccccc4)ncnc32)cc1 | i | ? | 13µM | i | ? | 10µM
CSc1nnnn1-c1ccc(C(=O)Nc2ccc(Br)c(C)c2)cc1 | nt | nt | nt | nt | i | nt
COc1c(/C=N/NC(N)=S)c(C)nn1-c1ccccc1 | 9.2µM | i | i | i | i | ?
COc1ccc2c(c1)[nH]c(=O)c1sc3ccccc3c12 | i | 13µM | i | i | nt | i
CC(C)Cn1c(-c2cccc(Br)c2)nc2ccccc21 | i | nt | nt | i | ? | i
Cc1ccc(-c2cccc(C(=O)NCc3ccccc3)n2)c2ccccc12 | ? | ? | 16µM | i | i | ?
Cc1cccn2c(=O)c(C=O)c(N3CCSCC3)nc12 | i | i | 5.8µM | i | i | i
O=c1n(-c2ccc(C(F)(F)F)cc2)nc2n1CCN(Cc1ccc(F)cc1)C2 | nt | nt | nt | nt | i | nt
Fc1ccccc1-c1noc(-c2nc(Cc3ccccc3)no2)n1 | nt | nt | nt | nt | i | nt
Cc1ccc(S(=O)(=O)/N=C2/C=C(Sc3ncn[nH]3)C(=O)c3ccccc32)cc1 | ? | i | 8.2µM | i | nt | i
CCCN1CCC2(CCN([S+](=O)([O-])c3cccs3)CC2)Oc2ccccc21 | nt | nt | nt | nt | i | nt
COc1cc(-c2cnc3c(NC=O)cc(-c4cccc(NC(C)=O)c4)cn23)cc(OC)c1OC | i | nt | nt | i | i | 0.366µM
COc1ccc(NC(=O)Cn2nnc(C(=O)NCc3cccs3)c2N)cc1 | i | i | i | i | i | i
Cc1ccc(NC(=O)c2ccc(Cl)c(NC(=O)c3cccs3)c2)cc1 | i | i | i | i | i | i
COc1ccccc1NC(=O)c1nnn(Cc2ccccc2)c1NC(=O)C(F)(F)F | 21µM | i | i | ? | i | 18µM
COc1ccc(N2CC(C(=O)N(C)Cc3cnn(C)c3)CC2=O)cc1 (stereo unspecified) | nt | nt | nt | nt | i | nt
